Laboratory results as given in PubChem BioAssay (EPA / NIEHS).
The source made the active and inactive calls. How the source made its calls: active means hit-call score of the fitted dose curve at least 0.9, where 1 is the maximum; inactive means score below 0.9.

Experiments:
Details in all cases: mRNA level, 48 h; actives raise or lower the signal
[1] = read-out: Tumor necrosis factor receptor superfamily member 6 (Homo sapiens) (UniProt P25445); experiment: LTEA_HepaRG_FAS: Life Technologies and Expression Analysis (LTEA) Assay for Fas cell surface death receptor (FAS) using HepaRG (AID 2283447)
Method in brief: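 Differentiated HepaRG cells in serum-free induction medium were exposed 48 h to 8 half-log concentrations up to 100 uM in 0.5% DMSO, in duplicate. FAS mRNA was measured by qRT-PCR normalised to ACTB, GAPDH and POLR2A; bidirectional fit versus DMSO.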

[2] = read-out: Cyclin D2 (CCND2), CCND2 (gene 894); experiment: LTEA_HepaRG_CCND2: Life Technologies and Expression Analysis (LTEA) Assay for Cyclin D2 (CCND2) using HepaRG (AID 2283449);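 further: CCND2 transcript measured by TaqMan qRT-PCR and normalised to three housekeeping genes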
Method in brief: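 HepaRG, 48 h dosing, 8-pt half-log curve from 100 uM, 0.5% DMSO; duplicate wells. Readout: CCND2 transcript by microfluidic qRT-PCR, housekeeping-normalised; bidirectional fit vs DMSO baseline.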

[3] = read-out: Cyclin Dependent Kinase Inhibitor 1A (CDKN1A), CDKN1A (gene 1026); experiment: LTEA_HepaRG_CDKN1A: Life Technologies and Expression Analysis (LTEA) Assay for Cyclin Dependent Kinase Inhibitor 1A (CDKN1A) using HepaRG (AID 2283450)
Method in brief: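 Gain or loss of CDKN1A transcript is scored by bidirectional fitting against 0.5% DMSO vehicle. Human HepaRG cultures receive chemicals for 48 h across an 8-point series peaking at 100 uM; expression comes from qRT-PCR.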

[4] = read-out: Cyclin D1 (CCND1), CCND1 (gene 595); experiment: LTEA_HepaRG_CCND1: Life Technologies and Expression Analysis (LTEA) Assay for Cyclin D1 (CCND1) using HepaRG (AID 2283451);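 on AC50: differentiated human HepaRG liver cells in serum-free induction medium; TaqMan qRT-PCR transcript level normalised to ACTB GAPDH and POLR2A housekeeping genes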
Method in brief: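 Expression change is measured by qRT-PCR in HepaRG cells after 48 h treatment across eight concentrations topping at 100 uM, with duplicate wells and DMSO (0.5%) serving as baseline for bidirectional fitting.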

[5] = read-out: flavin-containing dimethylaniline monooxygenases 3 (FMO3), FMO3 (gene 2328); experiment: LTEA_HepaRG_FMO3: Life Technologies and Expression Analysis (LTEA) Assay for flavin-containing dimethylaniline monooxygenases 3 (FMO3) using HepaRG (AID 2283453);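 on AC50: differentiated human HepaRG liver cells in serum-free induction medium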
Method in brief: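 Eight-point concentration-response in serum-free HepaRG cultures (top 100 uM, 0.5% DMSO, 48 h). Read-out: FMO3 mRNA level normalized to three endogenous control genes, fitted bidirectionally versus vehicle.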

[6] = read-out: Cytochrome P450 (CYP1A1), CYP1A1 (gene 1543); experiment: LTEA_HepaRG_CYP1A1: Life Technologies and Expression Analysis (LTEA) Assay for Cytochrome P450 (CYP1A1) using HepaRG (AID 2283454)
Method in brief: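 Using HepaRG cultures with 0.5% DMSO as vehicle, eight-concentration exposures (max 100 uM) lasted 48 h. Transcript levels were measured by TaqMan qRT-PCR and normalized to ACTB, GAPDH and POLR2A.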

[7] = read-out: Forkhead box O1 (FOXO1), FOXO1 (gene 2308); experiment: LTEA_HepaRG_FOXO1: Life Technologies and Expression Analysis (LTEA) Assay for Forkhead box O1 (FOXO1) using HepaRG (AID 2283456)
Method in brief: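 HepaRG, 48 h exposure, 8-pt half-log series from 100 uM in 0.5% DMSO, duplicates; Fluidigm qRT-PCR mRNA, housekeeping-normalised; bidirectional fit vs DMSO baseline.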

[8] = read-out: growth arrest and DNA damage 45 (GADD45A), GADD45A (gene 1647); experiment: LTEA_HepaRG_GADD45A: Life Technologies and Expression Analysis (LTEA) Assay for growth arrest and DNA damage 45 (GADD45A) using HepaRG (AID 2283458)
Method in brief: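 HepaRG, 48 h exposure, 8 conc. (top 100 uM, half-log steps), 0.5% DMSO vehicle, duplicates. Read-out: qRT-PCR mRNA level, housekeeping-normalized (ACTB/GAPDH/POLR2A). Curves fit bidirectionally vs DMSO baseline.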

[9] = read-out: Forkhead box O3 (FOXO3), FOXO3 (gene 2309); experiment: LTEA_HepaRG_FOXO3: Life Technologies and Expression Analysis (LTEA) Assay for Forkhead box O3 (FOXO3) using HepaRG (AID 2283459)
Method in brief: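 qRT-PCR readout of FOXO3 transcript, normalized to three housekeeping genes (ACTB, GAPDH, POLR2A); gain or loss fitted against 0.5% DMSO vehicle. HepaRG cells, 48 h chemical exposure, 8-point half-log series, top 100 uM.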

[10] = read-out: ABC Transporter (ABCB1), ABCB1 (gene 5243); experiment: LTEA_HepaRG_ABCB1: Life Technologies and Expression Analysis (LTEA) Assay for ABC Transporter (ABCB1) using HepaRG (AID 2283460)
Method in brief: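 HepaRG, 48 h exposure, 8-pt half-log series from 100 uM, 0.5% DMSO vehicle, duplicates. Readout: ABCB1 transcript by Fluidigm TaqMan qRT-PCR, housekeeping-normalized; bidirectional curve fit vs DMSO baseline.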

[11] = read-out: growth arrest and DNA damage 45 (GADD45B), GADD45B (gene 4616); experiment: LTEA_HepaRG_GADD45B: Life Technologies and Expression Analysis (LTEA) Assay for growth arrest and DNA damage 45 (GADD45B) using HepaRG (AID 2283461)
Method in brief: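 Human HepaRG monolayers receive chemicals for 48 h at eight half-log concentrations, highest 100 uM, in 0.5% DMSO. Expression is measured by TaqMan qRT-PCR and normalized to ACTB, GAPDH and POLR2A.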

[12] = read-out: ABC Transporter (ABCC3), ABCC3 (gene 8714); experiment: LTEA_HepaRG_ABCC3: Life Technologies and Expression Analysis (LTEA) Assay for ABC Transporter (ABCC3) using HepaRG (AID 2283462)
Method in brief: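 Transcriptional change of ABCC3 in HepaRG after 48 h treatment, determined by qRT-PCR normalized to endogenous controls. Concentrations spanned eight half-log steps to 100 uM in 0.5% DMSO.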

[13] = read-out: ABC Transporter (ABCB11), ABCB11 (gene 8647); experiment: LTEA_HepaRG_ABCB11: Life Technologies and Expression Analysis (LTEA) Assay for ABC Transporter (ABCB11) using HepaRG (AID 2283463)
Method in brief: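 HepaRG, 48 h exposure, 8-pt half-log CRC top 100 uM, 0.5% DMSO vehicle, duplicates. Readout: TaqMan qRT-PCR of ABCB11 mRNA, housekeeping-normalized (ACTB/GAPDH/POLR2A). Bidirectional fit vs DMSO baseline.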

[14] = read-out: ABC Transporter (ABCC2), ABCC2 (gene 1244); experiment: LTEA_HepaRG_ABCC2: Life Technologies and Expression Analysis (LTEA) Assay for ABC Transporter (ABCC2) using HepaRG (AID 2283464)
Method in brief: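 After plating and 48 h culture, HepaRG medium is replaced with serum-free induction medium and chemicals are added (8 concentrations, max 100 uM, 0.5% DMSO) for 48 h. Total RNA then undergoes qRT-PCR for ABCC2 with housekeeping normalization.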

[15] = read-out: Broad substrate specificity ATP-binding cassette transporter ABCG2 (Homo sapiens) (UniProt Q9UNQ0); experiment: LTEA_HepaRG_ABCG2: Life Technologies and Expression Analysis (LTEA) Assay for ABC Transporter (ABCG2) using HepaRG (AID 2283465)
Method in brief: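 HepaRG, 48 h exposure, 8-pt half-log series from 100 uM, 0.5% DMSO vehicle, duplicates. Readout: ABCG2 transcript by qRT-PCR (Fluidigm array), housekeeping-normalized; bidirectional curve fit relative to DMSO baseline.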

[16] = read-out: ATP-citrate lyase (ACLY), ACLY (gene 47); experiment: LTEA_HepaRG_ACLY: Life Technologies and Expression Analysis (LTEA) Assay for ATP-citrate lyase (ACLY) using HepaRG (AID 2283466)
Method in brief: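 qRT-PCR readout of ACLY transcript after 48 h chemical treatment of HepaRG cells; expression normalized to three housekeeping genes. Eight-point half-log series, highest 100 uM, 0.5% DMSO vehicle. Gain or loss fitted against DMSO baseline.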

[17] = read-out: catalase (CAT), CAT (gene 847); experiment: LTEA_HepaRG_CAT: Life Technologies and Expression Analysis (LTEA) Assay for catalase (CAT) using HepaRG (AID 2283452)
Method in brief: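 HepaRG cells in serum-free induction medium, 0.5% DMSO vehicle, exposed 48 h in duplicate over 8 half-log concentrations from 100 uM. CAT mRNA measured by qRT-PCR, normalized to ACTB, GAPDH, POLR2A; bidirectional fit versus DMSO.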

[18] = read-out: CFLAR gene, CFLAR (gene 8837); experiment: LTEA_HepaRG_CFLAR: Life Technologies and Expression Analysis (LTEA) Assay for CFLAR gene using HepaRG (AID 2283455)
Method in brief: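 qRT-PCR read-out (Fluidigm/TaqMan) of CFLAR mRNA, normalized to three housekeeping genes, in differentiated human HepaRG cells after 48 h chemical exposure; 8-point half-log series from 100 uM in 0.5% DMSO; bidirectional curve fitting versus DMSO.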

Chain of Broad substrate specificity ATP-binding cassette transporter ABCG2 (Homo sapiens) (Q9UNQ0 whole entry, looked up): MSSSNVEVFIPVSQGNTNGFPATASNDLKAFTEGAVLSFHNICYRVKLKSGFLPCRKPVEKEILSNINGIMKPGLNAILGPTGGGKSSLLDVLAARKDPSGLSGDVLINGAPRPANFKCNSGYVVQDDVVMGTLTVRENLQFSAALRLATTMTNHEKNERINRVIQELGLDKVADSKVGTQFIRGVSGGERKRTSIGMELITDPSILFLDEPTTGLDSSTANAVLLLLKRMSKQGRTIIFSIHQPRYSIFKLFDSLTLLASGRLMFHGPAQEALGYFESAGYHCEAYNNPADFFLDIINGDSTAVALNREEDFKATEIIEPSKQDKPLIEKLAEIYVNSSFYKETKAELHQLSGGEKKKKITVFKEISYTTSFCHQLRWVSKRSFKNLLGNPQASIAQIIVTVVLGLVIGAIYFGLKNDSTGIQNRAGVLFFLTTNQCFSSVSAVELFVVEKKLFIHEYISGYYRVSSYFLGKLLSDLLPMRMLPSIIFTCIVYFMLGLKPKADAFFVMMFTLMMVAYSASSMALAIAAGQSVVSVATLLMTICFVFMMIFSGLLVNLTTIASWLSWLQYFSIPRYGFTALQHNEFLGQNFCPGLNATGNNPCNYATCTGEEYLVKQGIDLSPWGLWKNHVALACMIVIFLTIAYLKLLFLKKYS

CC#Cc1cc(C)nc(Nc2ccccc2)n1
outcome [1]: inactive
outcome [2]: inactive
AC50 [3]: 80.1 µM (active)
AC50 [4]: 13.3 µM (active)
AC50 [5]: 21.8 µM (active)
AC50 [6]: 13.8 µM (active)
outcome [7]: inactive
outcome [8]: inactive
AC50 [9]: 7.38 µM (active)
outcome [10]: inactive
AC50 [11]: 19.2 µM (active)
outcome [12]: inactive
AC50 [13]: 9.09 µM (active)
outcome [14]: inactive
AC50 [15]: 29.9 µM (active)
outcome [16]: inactive

N#Cc1ccc(N(CC(N)=O)CC(F)(F)F)cc1C(F)(F)F
outcome [1]: inactive
outcome [2]: inactive
outcome [3]: inactive
outcome [4]: inactive
outcome [5]: inactive
AC50 [6]: 50 µM (active)
outcome [7]: inactive
outcome [8]: inactive
outcome [9]: inactive
AC50 [10]: 9.92 µM (active)
outcome [11]: inactive
outcome [12]: inactive
AC50 [13]: 0.353 µM (active)
outcome [14]: inactive
outcome [15]: inactive
outcome [16]: inactive

Cc1cc(O)ccc1Cl
outcome [1]: inactive
outcome [3]: inactive
outcome [4]: inactive
outcome [17]: inactive
outcome [5]: inactive
outcome [6]: inactive
outcome [18]: inactive
outcome [7]: inactive
outcome [8]: inactive
outcome [9]: inactive
outcome [10]: inactive
outcome [11]: inactive
outcome [12]: inactive
outcome [13]: inactive
outcome [15]: inactive
outcome [16]: inactive

Cc1ccc(O)c(C)c1
outcome [1]: inactive
outcome [2]: inactive
outcome [3]: inactive
outcome [4]: inactive
outcome [5]: inactive
outcome [6]: inactive
outcome [18]: inactive
outcome [7]: inactive
outcome [8]: inactive
outcome [9]: inactive
outcome [10]: inactive
outcome [11]: inactive
outcome [12]: inactive
outcome [13]: inactive
outcome [14]: inactive
outcome [15]: inactive
outcome [16]: inactive

c1ccc(-c2ccccc2)cc1
outcome [2]: inactive
outcome [3]: inactive
outcome [4]: inactive
outcome [5]: inactive
outcome [6]: inactive
outcome [7]: inactive
outcome [8]: inactive
outcome [9]: inactive
outcome [10]: inactive
outcome [11]: inactive
outcome [12]: inactive
outcome [13]: inactive
outcome [14]: inactive
outcome [15]: inactive
outcome [16]: inactive

Clc1ccc(C(c2ccccc2Cl)C(Cl)(Cl)Cl)cc1 (configuration not stated)
outcome [1]: inactive
outcome [3]: inactive
outcome [4]: inactive
AC50 [5]: 74.6 µM (active)
AC50 [6]: 20 µM (active)
outcome [7]: inactive
outcome [8]: inactive
outcome [9]: inactive
AC50 [10]: 16.9 µM (active)
outcome [11]: inactive
outcome [12]: inactive
AC50 [13]: 72.3 µM (active)
AC50 [14]: 13.2 µM (active)
AC50 [15]: 4.48 µM (active)
outcome [16]: inactive

Cc1ccccc1O
outcome [1]: inactive
outcome [2]: inactive
outcome [3]: inactive
outcome [4]: inactive
outcome [5]: inactive
outcome [6]: inactive
outcome [7]: inactive
outcome [8]: inactive
outcome [9]: inactive
outcome [10]: inactive
outcome [11]: inactive
outcome [12]: inactive
outcome [13]: inactive
outcome [14]: inactive
outcome [15]: inactive
outcome [16]: inactive

ClC1=C(Cl)[C@]2(Cl)[C@@H]3[C@@H](Cl)[C@H]4O[C@H]4[C@@H]3C1(Cl)C2(Cl)Cl
outcome [1]: inactive
outcome [3]: inactive
outcome [4]: inactive
outcome [5]: inactive
AC50 [6]: 50 µM (active)
outcome [7]: inactive
outcome [8]: inactive
outcome [9]: inactive
AC50 [10]: 6.62 µM (active)
outcome [11]: inactive
outcome [12]: inactive
outcome [13]: inactive
outcome [14]: inactive
AC50 [15]: 15.8 µM (active)
AC50 [16]: 75 µM (active)

CC(C)(c1ccccc1)c1ccc(O)cc1
outcome [1]: inactive
outcome [3]: inactive
outcome [4]: inactive
outcome [17]: inactive
outcome [5]: inactive
outcome [6]: inactive
outcome [7]: inactive
outcome [8]: inactive
outcome [9]: inactive
outcome [10]: inactive
outcome [11]: inactive
outcome [12]: inactive
AC50 [13]: 76.1 µM (active)
outcome [14]: inactive
outcome [15]: inactive
outcome [16]: inactive
